p53 reactivation: re-activators of mutant p53. Potency, µM (top dose mostly 92.2 µM), for inactives: top-dose activity change, positive = activation, usual class: activators. H1299 p53-A138V BP100-luciferase reporter, luminescence, 24 h. 320,000 tested, 0.063% active; note: potency is the fitted concentration of half-maximal effect; % of control where 0% means no effect; nearly all actives have a fitted effect of over 45% in size
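H1299 (p53-null), stable ts p53-A138V + BP100-Luc; 1000 cells/well, Opti-MEM/10% FBS; cpd 4 pt, 1:5; 24 h, 37 deg C, 5% CO2; detection reagent 10 min RT; luminescence.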
N370S GC: inhibitors or activators of N370S glucocerebrosidase for Gaucher disease. P04062. N370S GC spleen homogenate, 4MU-glucoside fluorescence. Potency, µM (doses to about 59.4 µM), for inactives: top-dose activity change, negative = inhibition, actives largely listed as inhibitors. 330,000 tested, 0.092% active;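 note: potency is the fitted concentration of half-maximal effect; 0% = full enzyme activity and -100% = no enzyme basal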
TCR act: T cell receptor activation | 330,000 tested, under 10 active | primary human leukocytes, anti-CD3, IL-2 HTRF, 48 h | AID 504894 | Potency, µM (doses to about 9.22 µM), inactives show at the top dose activation of IL-2 secretion, actives largely listed as activators; note: % of control where 0% means no effect
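IL-2 produced over 48 hr by a-CD3 bead-stimulated primary human leukocytes exposed to compounds was detected with a homogeneous time-resolved FRET immunoassay, 665nm acceptor signal after 320nm excitation.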
TSHR antag: antagonists of human thyroid stimulating hormone receptor. activity change, negative = inhibition, % at 11.5 µM. TSHR-expressing cells, TSH-stimulated cAMP HTRF, 2 h; hits give low values. 330,000 tested, 0.2% active. P16473;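 active = activity change below a set negative limit, meaning inhibition stronger than a set level, cut at about -70% in these data; inconclusive = activity change between two set negative limits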; note: % is set by controls: 0 for no effect and ±100 for the full control effect
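TSHR-expressing cells, 200/well, pre-treated with compound, then stimulated with EC80 TSH (4nM final) for 2 hours at 37 deg C. cAMP measured by competitive HTRF: anti-cAMP cryptate antibody in lysis buffer plus cAMP-d2, read after 30 minutes at room temperature.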
GLS inh: inhibitors of human glutaminase (GLS) | O94925 | GLS enzymatic activity, qHTS titration | 410,000 tested, 0.21% active | Potency, µM (series often up to 45.5 µM), for the others: top-dose activity change, negative = inhibition, hits mostly inhibitors; note: potency is the fitted concentration of half-maximal effect; % is set by controls: 0 for no effect and ±100 for the full control effect
Target sequence (O94925 whole entry, looked up): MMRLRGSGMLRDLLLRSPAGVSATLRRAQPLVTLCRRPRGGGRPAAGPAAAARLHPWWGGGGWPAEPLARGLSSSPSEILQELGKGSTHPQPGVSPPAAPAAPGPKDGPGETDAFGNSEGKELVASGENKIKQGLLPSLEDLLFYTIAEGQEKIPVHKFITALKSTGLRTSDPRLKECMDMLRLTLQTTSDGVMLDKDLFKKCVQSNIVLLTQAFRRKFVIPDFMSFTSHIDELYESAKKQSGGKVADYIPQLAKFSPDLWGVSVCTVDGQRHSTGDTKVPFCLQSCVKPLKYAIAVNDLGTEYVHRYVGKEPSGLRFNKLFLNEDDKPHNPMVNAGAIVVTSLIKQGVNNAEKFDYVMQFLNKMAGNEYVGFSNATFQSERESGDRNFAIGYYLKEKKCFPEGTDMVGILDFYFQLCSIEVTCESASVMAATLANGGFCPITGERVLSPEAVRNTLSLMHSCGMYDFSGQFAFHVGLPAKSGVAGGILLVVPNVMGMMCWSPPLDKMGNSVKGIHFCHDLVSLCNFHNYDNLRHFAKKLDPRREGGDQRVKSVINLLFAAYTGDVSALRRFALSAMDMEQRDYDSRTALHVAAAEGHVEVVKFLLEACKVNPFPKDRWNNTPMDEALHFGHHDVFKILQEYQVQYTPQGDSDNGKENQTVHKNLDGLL
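Enzyme dispensed in phosphate buffer (45 mM, pH 8.2, 0.02% Tween-20), compounds pinned in, then 1 mM L-glutamine solution and the glutamate oxidase–HRP–Amplex Red mix added; fluorescence read immediately and again after 30 min at room temperature.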
BRCA1 expr up: activators of BRCA1 expression; MCF7-BRCA1-FFLuc reporter, luminescence, 48 h; response scale: scaled: vehicle 0%, 10 µM genistein 100%; Potency, µM (titrated, usually from 46.1 µM), without a hit: at the highest dose activation, usual class: activators; 380,000 tested, 1.1% active; AID 624202; note: potency is the fitted concentration of half-maximal effect; nearly all actives have a fitted effect of over 80% in size
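Using MCF7 cells harboring a BRCA1 firefly luciferase reporter, plated 2 h before compound pinning, the screen measured luminescence after 48 h incubation. Responses were normalized to DMSO and 10 microM genistein, then fitted for concentration-effect.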
The depositor's hits bear a star; ? = inconclusive; nt = no result given; ! = a repeat was not active; [ ] = remark or other dose. This is a sample that favours compounds with a hit; in the whole collection about 1.4% have one here. Unless noted, calls come from the whole dose curve; as a rule, active = well fitted curve in the direction sought with a large enough effect; inconclusive = small, poorly fitted or top-dose-only effect, or another doubt; inactive = no such curve, though single readings can be large; an effect the other way counts as inactive or inconclusive.

SMILES	p53 reactivation	N370S GC	TCR act	TSHR antag	GLS inh	BRCA1 expr up
O=C(CSCc1cccc(F)c1)NCc1ccccc1	?	8%	0%	13	3%	11µM*
CC[C@H](C)[C@H](N)C(=O)N[C@H]1CCC(=O)NCC(C(=O)N[C@@H](Cc2ccc(O)cc2)C(=O)N[C@@H](CCCNC(=N)N)C(=O)N[C@@H](CC(C)C)C(=O)N[C@@H](CCCNC(=N)N)C(=O)N[C@@H](Cc2ccc(O)cc2)C(N)=O)NC(=O)[C@@H]2CCCN2C(=O)[C@@H](NC(=O)[C@@H](N)[C@@H](C)CC)CCC(=O)NCC(C(=O)N[C@@H](Cc2ccc(O)cc2)C(=O)N[C@@H](CCCNC(=N)N)C(=O)N[C@@H](CC(C)C)C(=O)N[C@@H](CCCNC(=N)N)C(=O)N[C@@H](Cc2ccc(O)cc2)C(N)=O)NC(=O)[C@@H]2CCCN2C1=O (stereo partly drawn)	nt	-8%	nt	nt	nt	nt
Cc1ccc(NC(=O)c2cc(-c3ccccc3)nn2-c2ccccc2)cc1	12%	28%	0%[46.1 µM]	-44	-6%	-66%
CCOc1ccc(C(=O)Nc2ccc3nc(SCC(=O)N4CCc5ccccc54)sc3c2)cc1	nt	nt	nt	nt	1%	0%
CC(/C=N/NC(=O)c1cccnc1)=C\c1ccccc1	?	10%	5%	22	17%	3.2µM*
COc1cccc(-c2cc(C(=O)Nc3cc(C)n(Cc4ccc(Cl)cc4)n3)no2)c1	0%	10%	0%	-74*	0%	-74%
N#Cc1cccc(NC(=O)Nc2cccs2)c1	-2%	17%	-1%	-6	3%	15%
COc1cccc(-c2ccc(-c3noc(-c4ccccc4F)n3)c(OC)n2)c1	3%	6%	-1%	-20	-4%	10µM*
CN(C)S(=O)(=O)c1ccc(C(=O)NCCOc2ccc(F)cc2)cc1	21%	8%	4%	1	0%	11µM*
O=C(Nc1ccc(-c2nc3ccccc3[nH]2)cc1)c1ccco1	?	-1%	8%	-7	6%	?
O=C(NNCc1ccc(O)cc1)c1ccccc1Cl	?	-2%	0%	11	30%	13µM*
O=[N+]([O-])c1ccc(N/N=C/c2cccs2)nc1	nt	nt	3%	nt	1%	4µM*
O=C(c1cc(-c2ccc(Cl)c(Cl)c2)on1)N1CCCC1	14%	26%	nt	2	nt	nt
NNC(=O)C=C1CCN(c2ncc(C(F)(F)F)cc2Cl)CC1	5%	7%	8%	-11	22%	32%
O=C(NCCc1ccccc1)c1nc2ncccn2n1	3%	1%	nt	25	-2%	5%
Cc1c(C(=O)Nc2cccc([N+](=O)[O-])c2)cnn1-c1ccccc1	-1%	4%	-2%	-8	2%	2.5µM*
CCOc1ccc(C(=O)c2oc3ccccc3c2NC(=O)Cc2coc3ccc(CC)cc23)cc1	nt	nt	nt	nt	-7%	nt
COc1ccc(C(=O)COC(=O)c2cccc(-n3cnnn3)c2)c(OC)c1	20%	-6%	-2%	13	-11%	2.5µM*
O=[N+]([O-])c1ccc(NNC(=S)Nc2ccc(F)cc2)cc1	28µM*	-7%	3%[46.1 µM]	-5	-22%	-61%
CC(=O)c1cccc(NC(=O)c2sc3nc4n(c(=O)c3c2C)CCCCC4)c1	-3%	-12%	-7%	-15	3%	10%
Oc1cc(O)c(/C=C/c2ccnc3ccccc23)c(O)c1	nt	nt	nt	nt	nt	9%
COc1ccc(CCNc2ncnc3cc(OC)c(OC)cc23)cc1OC	-8%	9%	-2%	9	-2%	-36%
O=c1[nH]c(=S)[nH]c2c1CN(Cc1ccc(F)cc1)CC2	-8%	0%	-1%	-139*	-13%	5%
COc1ccc(-n2c(-c3ccc(Cl)cc3Cl)n[nH]c2=S)c(OC)c1	7%	3%	-2%	-1	11µM*	5%
O=C(N/N=C1\CCc2ccccc21)c1ccc(O)cc1	-1%	9%	nt	11	-23%	2µM*
SMILES	p53 reactivation	N370S GC	TCR act	TSHR antag	GLS inh	BRCA1 expr up
O=C(O)c1ccc2c(c1)C(=O)N(CCc1c[nH]c3ccccc13)C2=O	?	-3%	3%	-20	22%	7.9µM*
COc1ccc2c(CC(=O)N3CCc4ccccc43)coc2c1	29%	5%	7%	-2	-1%	3.5µM*
N#Cc1ccc(CSc2ccccn2)c(Cl)c1	nt	3%	-2%	-11	-1%	52%
COc1ccc2c(c1)OC(C)(C)C(c1ccccc1)C2c1ccc(OCCN2CCCC2)cc1 (stereo not drawn)	nt	nt	nt	nt	15%	nt
CC1CCN(C(=O)CSCc2ccc(Cl)cc2)CC1	?	4%	0%	-4	17%	2.8µM*
COc1cccc(-c2nc(NC3CCNCC3)c3ccccc3n2)c1	nt	8%	nt	nt	nt	nt
CCOc1ccc2ccccc2c1C(=O)N[C@@H]1C(=O)N2[C@@H]1SC(C)(C)[C@@H]2C(=O)O	-4%	-5%	2%	2	4µM*!	16%
COC(=O)[C@@H]1CC2=CC(=O)CC[C@]2(C)[C@@]23O[C@@H]2C[C@@]2(C)[C@H](CC[C@@]24CCC(=O)O4)[C@@H]13	nt	3%	nt	nt	nt	nt
COc1cccc(CNC(=O)c2ccc(-c3nc(CS(=O)(=O)c4ccccc4)c(C)o3)cc2)c1	nt	nt	nt	nt	0%	nt
COc1ccc(Cc2c(-c3cccc(Br)c3)nc3ccc(Br)cn23)c(C)c1	nt	nt	nt	nt	38%	68%
Cc1cc(O)c2c(c1O)C(=O)c1c(O)cc(C)c(O)c1C2=O	nt	4%	nt	nt	nt	nt
CSc1ccccc1NC(=O)c1cc(-c2ccc3c(c2)OCO3)on1	25%	-1%	0%	-1	5%	74%
COc1ccc(-n2c(/C=C/c3ccccc3F)nc3cc(OC)c(OC)cc3c2=O)cc1Cl	nt	nt	nt	nt	-3%	nt
CCN(CC)C(=O)c1ccc(Nc2nnc(-c3ccc(O)cc3)c3ccccc23)cc1	15%	-18%	4%	-25	10µM*	-18%
O=C(Nc1ccccc1)Nc1ccc2ocnc2c1	23%	1%	-24%	27	20µM*	83%
N#CCCN1CCN(C(=S)c2ccc(-c3ccc(Cl)c(Cl)c3)o2)CC1	4%	-5%	11%	-12	-2%	9%
COc1cc2c(cc1OC)C(c1cc(-c3cc(Cl)ccc3Cl)oc1C)=NCC2	nt	nt	nt	nt	nt	-24%
CO/N=C(/C(=O)NC1C(=O)N2C(C(=O)O)=C(CSc3nc(=O)c(O)nn3C)CSC12)c1csc(N)n1 (stereo not drawn)	nt	7%	nt	nt	28µM*	nt
Cc1ccc(NC(=O)Cn2ncc3c([nH]c4ccccc43)c2=O)cc1Cl	4%	-11%	2%	-70*	-1%	-13%
O=C(Nc1ccc2c(c1)OCCO2)c1cncc(Br)c1	19%	2%	-6%	-5	8%	?
Cc1cc(-c2ccco2)c(C#N)c2nc3ccccc3n12	13%	16%	-5%	-12	-20%	2.8µM*
O=C(Nc1ccc2c(c1)OCCO2)C(=O)c1c[nH]c2ccccc12	-5%	-5%	0%	-15	-2%	17%
CCn1c(-c2cc(-c3ccc(OC(C)C)cc3)nc3ccccc23)n[nH]c1=S	16%	19%	6%	-8	-9%	7.1µM*

Bioassay records as filed in PubChem.
